Source: PubChem BioAssay
PREPL inhibitor – inhibitors of human prolyl oligopeptidase-like enzyme PREPL; actives 0.68% (n = 320,000); Q4J6C6; AID 2751; inhibition, % at 5.96 µM; recombinant PREPL, fluorescence polarization activity-based probe; in the data active means inhibition above about 43%;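 further: 0% = enzyme with DMSO and 100% = wells lacking enzyme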
LYPLA1 inh – LYPLA1 (human) inhibition in PME1 counter-screen; O75608; recombinant LYPLA1, FP-Rh probe fluorescence polarization; inhibition, % at 5.9 µM; actives 0.16% (n = 320,000); AID 2174;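 active means inhibition above the mean of all tested compounds plus 3 SD, set per campaign, cut at about 14% in these data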;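 further: inhibitors block serine hydrolase probe labeling of LYPLA1 so polarization falls; 0% = enzyme with DMSO and 100% = wells lacking LYPLA1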
Target sequence (O75608 whole entry, looked up): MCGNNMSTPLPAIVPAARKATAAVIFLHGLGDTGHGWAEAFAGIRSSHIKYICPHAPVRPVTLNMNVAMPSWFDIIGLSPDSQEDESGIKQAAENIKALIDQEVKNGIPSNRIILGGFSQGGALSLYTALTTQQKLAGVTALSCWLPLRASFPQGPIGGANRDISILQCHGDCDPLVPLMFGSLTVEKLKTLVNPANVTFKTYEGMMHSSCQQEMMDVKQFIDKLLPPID
ZTA counter – ZTA (EBV) inhibition in EBNA-1 counter-screen. P03206. ZTA-DNA binding, fluorescence polarization. inhibition, % at 11 µM. actives 0.15% (n = 320,000). AID 2234; in the data active means inhibition above about 33%
LYPLA2 counter – counter-screen for PME1 inhibitors: inhibitors of human LYPLA2; O95372; recombinant LYPLA2, FP-Rh probe fluorescence polarization; inhibition, % at 5.9 µM; actives 0.38% (n = 320,000); AID 2177;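 active means inhibition above the screen-wide mean plus 3 SD, limit set per campaign, cut at about 26% in these data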;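 further: 0% = LYPLA2 with DMSO and 100% = wells lacking LYPLA2 enzyme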
Target sequence (O95372 whole entry, looked up): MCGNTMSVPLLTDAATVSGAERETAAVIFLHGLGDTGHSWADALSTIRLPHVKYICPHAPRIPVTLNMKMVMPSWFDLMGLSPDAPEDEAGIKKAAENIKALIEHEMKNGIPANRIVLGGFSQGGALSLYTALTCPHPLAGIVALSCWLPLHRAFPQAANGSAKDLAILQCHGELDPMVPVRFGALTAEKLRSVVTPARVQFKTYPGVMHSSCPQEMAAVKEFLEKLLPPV
EBNA-1 inh – blocks EBNA-1 binding to DNA; EBNA-1 DNA binding, fluorescence polarization; inhibition, % at 14.8 µM; actives 0.34% (n = 300,000); in the data active means inhibition above about 28%
LYPLA2 confirm – counter-screen for PME1 inhibitors: confirmation of human LYPLA2 inhibitors; shares compounds with LYPLA2 counter; recombinant LYPLA2, FP-Rh probe fluorescence polarization; inhibition, % at 5.9 µM; actives 72% (n = 1,100); AID 2232;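 active means mean inhibition across replicates above the hit cutoff set in the primary screen, cut at about 26% in these data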;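 further: blocked labeling of the enzyme by serine hydrolase FP-Rh probe lowers polarization; 0% = enzyme with DMSO and 100% = wells lacking LYPLA2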
LYPLA2 ABPP – blocks human acyl-protein thioesterase 2 in gel ABPP; shares compounds with LYPLA2 counter; rhLYPLA2 in mouse brain proteome, gel ABPP FP-Rh; inhibition, % at 20 µM; actives 30% (n = 150); AID 652029;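 active means inhibition of LYPLA2 enzyme probe labeling above about 50%, limit read from the data; inactive means inhibition below that limit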;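 further: loss of FP-Rh probe labeling of the LYPLA2 gel band measured as band density; 0% = DMSO only control band and 100% = blank gel background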
An asterisk follows results filed as active; nt = no result shown. Rows were chosen to be rich in hits. Some 1.3% of all compounds tested hit in one or more screens of this group.

SMILES	PREPL inhibitor	LYPLA1 inh	ZTA counter	LYPLA2 counter	EBNA-1 inh	LYPLA2 confirm	others
CCc1sc(-c2c(C#N)c(N)nc3c2CCCCCC3)cc1[N+](=O)[O-]	2	0	5	45*	9	39*
CCCCCCCCOC(=O)CCc1c(C)[nH]c(=S)[nH]c1=O	9	3	-6	39*	4	30*
COc1cc(C(=O)Nc2ccc(N3CCN(C(=O)c4ccc(C)cc4)CC3)cc2)cc(OC)c1OC	15	8	-3	38*	-6	50*	LYPLA2 ABPP=35
C/C(=N\Nc1nc(-c2ccccc2)cs1)c1cccs1	0	0	-7	1	-1	nt
O=C(c1ccc(N2CCN(C3CC(=O)N(c4ccc(F)cc4)C3=O)CC2)cc1)c1cccnc1 (stereo not drawn)	8	6	2	35*	2	32*
Cc1ccc(-n2nnnc2CN2CCCCC2)cc1	-1	4	-4	33*	-1	1
Cc1nn(-c2ccc(F)cc2)c2sc(C(=O)OC3CCOC3=O)cc12 (stereo not drawn)	14	2	0	35*	6	28*
Cc1ncc([N+](=O)[O-])n1CC(=O)Nc1ccc(F)cc1	3	-3	0	33*	4	38*
COCC(=O)N/N=C\c1ccccc1OC/C=C/c1ccccc1	12	2	4	50*	4	42*
O=C(O)c1ccccc1SCc1cn2cc(Cl)ccc2n1	-10	2	-16	32*	-5	2
CNC(=O)COC(=O)c1cc2c(C)nn(-c3ccc(F)cc3)c2s1	0	2	-4	3	-3	nt
Cc1cccc(N2CCN(C(=O)Cc3ccc(-n4c(=O)[nH]c5ccsc5c4=O)cc3)CC2)c1C	-10	0	-9	67*	-6	68*	LYPLA2 ABPP=56*
O=[N+]([O-])c1ccc(N2CCN(c3ccc([N+](=O)[O-])cc3CO)CC2)c(CO)c1	37	4	-3	27*	7	30*
COc1cc(/C=C2\C(=O)N(c3ccccc3)N=C2C)ccc1Oc1ccc([N+](=O)[O-])cc1[N+](=O)[O-]	11	0	2	31*	-4	18
Cc1ccc(-c2noc(C3CCN(S(=O)(=O)c4ccc5c(c4)OCCO5)CC3)n2)o1	-2	6	-2	56*	-6	54*	LYPLA2 ABPP=9
CSCCC(NC(=O)c1ccccc1Cl)C(=O)NC1CCN(Cc2ccccc2)CC1 (stereo not drawn)	3	-3	-6	-4	-5	nt
Cc1ncc([N+](=O)[O-])n1CC(=O)Nc1ccc2c(c1)OCO2	14	-2	-16	26*	8	25
Cc1ccc(NS(=O)(=O)c2cccc(C(=O)NNC(=O)c3ccco3)c2)c(C)c1	3	-2	-7	-11	-14	nt
O=C(c1ccc(Cl)cc1Cl)N1CCC(C(=O)N2CCOCC2)CC1	1	-2	4	-1	-7	nt
O=C(Nc1ccc(Nc2ccncc2)cc1)c1ccc(Nc2ccnc3ccc([N+](=O)[O-])cc23)cc1[N+](=O)[O-]	14	6	-12	27*	-8	6
C#CCOCCOCCOCCNc1nc(N2CCN(C(=O)[C@H]([C@@H](C)CC)n3cc([C@@H](N)Cc4ccc(O)cc4)nn3)CC2)nc(N2CCN(C(=O)[C@H](CCCCN)n3cc([C@@H](N)CC(C)C)nn3)CC2)n1	22	0	-13	-10	10	nt
CC(C)CN(C(=O)COC(=O)c1ccc(Br)cc1)c1c(N)n(Cc2ccccc2)c(=O)[nH]c1=O	8	2	-7	-4	-3	nt
COc1ccc(N2CCN(C(=O)c3ccc(Br)cc3)CC2)c([N+](=O)[O-])c1	11	3	2	48*	-9	56*	LYPLA2 ABPP=20
COc1cccc(N2CCN(C(=O)c3ccc(-c4ccccc4)cc3)CC2)c1	22	2	-6	30*	-3	26*
COc1cc2[nH]c(=S)n(Cc3ccccc3)c(=O)c2cc1OC	-10	0	-1	-2	17	nt
SMILES	PREPL inhibitor	LYPLA1 inh	ZTA counter	LYPLA2 counter	EBNA-1 inh	LYPLA2 confirm	others
CC(NCc1ccc(OCc2ccc(Cl)cc2)cc1)C(O)c1ccccc1 (stereo not drawn)	34	1	1	39*	-4	38*
COc1ccc(O)c(/C=N/NC(=O)CCC(=O)Nc2cccc(C)c2)c1	2	1	19	2	8	nt
CCC[C@@H](CN1CCC[C@H]1CN1C(N)=NC[C@H]1CC(C)C)N1C[C@@H](Cc2ccccc2)N(CCc2ccc(Cl)c(Cl)c2)C1=N	42	nt	nt	nt	nt	nt
O=C(Cc1c(F)cccc1Cl)Nc1ccc(S(=O)(=O)Nc2nccs2)cc1	14	-2	-2	-2	-14	nt
CCOC(=O)C1(CCOc2ccccc2)CCN(Cc2cccc(OC)c2)CC1	-63	-3	11	-1	9	nt
CC(=O)c1ccc(N2CCN(C(=O)c3ccc(OCc4c(C)noc4C)cc3)CC2)cc1	9	-4	-17	37*	1	28*
Cc1ccc(NC(=O)Cn2c([N+](=O)[O-])cnc2C)cc1	-3	-2	12	12	9	nt
CCCCN1CC(=O)N2Cc3[nH]c4ccccc4c3C[C@H]2C1=O	13	2	-4	39*	-16	27*
Cc1ccccc1NC(=O)CN1C(=O)S/C(=C\c2cccn2-c2cccc(C(=O)O)c2)C1=O	3	-9	12	50*	2	74*	LYPLA2 ABPP=64*
COc1cc(NC(=O)Cn2cnc(S(=O)(=O)N3CCOCC3)c2)cc(OC)c1OC	-4	0	10	3	3	nt
CC(=O)c1ccc(OCc2cc(C(=O)NC(C)c3cnn(C)c3)no2)cc1 (stereo not drawn)	5	5	-13	30*	18	22
Cc1cccc(C)c1NC(=O)CN1C(=O)S/C(=C\c2cccn2C)C1=O	0	-2	6	-6	10	nt
CCCCCCCn1c(NC(=O)CC)nc2ccccc21	-6	2	8	3	2	nt
CCOCCCNC(=O)CN1CCN(S(=O)(=O)c2ccc3c(c2)CCC3)CC1	2	-4	-2	-4	nt	nt
CC(=O)c1ccc(N2CCN(C(=O)CCCn3c(=O)[nH]c4ccsc4c3=O)CC2)cc1	-18	8	7	51*	-7	56*	LYPLA2 ABPP=16
O=C(CC1SC(N2CCCC2)=NC1=O)Nc1ccc(C(=O)N2CCN(c3cccc(Cl)c3)CC2)cc1 (stereo not drawn)	-2	0	8	30*	-5	62*	LYPLA2 ABPP=38
COc1ccccc1NC(=O)COc1coc(CN2CCN(c3ccccc3)CC2)cc1=O	9	0	-4	-1	-6	nt
Cc1cccc(NC(=O)CNC(=O)c2ccc(-n3cncn3)c([N+](=O)[O-])c2)c1C	8	1	9	-3	-1	nt
COc1ccc(CNc2ccccc2)cc1Br	15	-1	-13	-5	-2	nt
COc1ccc(NC(=O)CN2CCC(C(=O)c3ccc(F)cc3)CC2)c(OC)c1	12	-1	7	0	9	nt
Cc1ccc(SCC(=O)OCC(=O)N(C)CC(=O)Nc2ccccc2Cl)cc1C	0	1	-12	-1	-4	nt
